# In the library only some 2.2% were active in any assay of this set; here they are far more common.
# Giardia killer = Small Molecules that selectively kill Giardia lamblia: qHTS; activity change, % at 7.66 µM, hits read low; Giardia lamblia trophozoite viability; hit rate 0.15% among 340,000; in the data active = activity change below about -80%; inconclusive = between about -30% and that limit;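 also: parasites exposed to compound for two days anaerobically before the ATP read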
#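 Luminescent ATP signal served as the viability read-out, measured 15-30 min after adding ATP detection reagent to trophozoites that had been incubated with compounds for 48 hrs at 37 deg C anaerobically at 100 cells/well.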
# IDH1 R132H inh = qHTS for Inhibitors of mutant isocitrate dehydrogenase 1 (IDH1): qHTS. IDH1-R132H enzyme, NADPH consumption, diaphorase/resazurin fluorescence. AID 602179, 2012. hit rate 0.093% among 390,000. Potency, µM (series often up to 76.6 µM), usual class: inhibitors; also: nearly all actives have a fitted effect of over 65% in size
#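 IDH1-R132H (0.5 ug/mL dispensed) in pH 7.5 Tris buffer was preincubated 30 min with compound, then given a substrate mix of 0.016 mM NADPH and 2 mM alpha-KG for 80 min at room temperature; remaining NADPH was read by diaphorase/resazurin fluorescence.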
# TrxR1 substrate = qHTS Assay for Substrates of Mammalian Selenoprotein Thioredoxin Reductase 1 (TrxR1): qHTS | Thioredoxin reductase 1, cytoplasmic (Rattus norvegicus), O89049 | purified TrxR1 substrate turnover, NADPH consumption readout | Potency, µM (highest dose often 114 µM) | hit rate 0.01% among 390,000 | AID 588456, 2011; also: nearly all actives have a fitted effect of over 50% in size
# Target sequence (O89049 whole entry, looked up): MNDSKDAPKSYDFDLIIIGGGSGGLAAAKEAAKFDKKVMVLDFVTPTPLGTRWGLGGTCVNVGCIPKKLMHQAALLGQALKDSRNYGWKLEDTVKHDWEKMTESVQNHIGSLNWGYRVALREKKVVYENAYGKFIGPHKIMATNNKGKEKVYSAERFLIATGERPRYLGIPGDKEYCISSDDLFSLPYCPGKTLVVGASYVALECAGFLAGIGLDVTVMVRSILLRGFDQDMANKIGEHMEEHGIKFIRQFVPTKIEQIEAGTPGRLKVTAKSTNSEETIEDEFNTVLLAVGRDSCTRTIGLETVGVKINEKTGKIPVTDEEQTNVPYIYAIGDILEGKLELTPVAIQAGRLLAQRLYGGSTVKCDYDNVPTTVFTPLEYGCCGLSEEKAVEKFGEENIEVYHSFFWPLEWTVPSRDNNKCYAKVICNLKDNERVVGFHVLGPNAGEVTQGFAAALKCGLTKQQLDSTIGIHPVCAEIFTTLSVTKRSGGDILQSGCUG
#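 Rat TrxR1, dispensed at 90 nM, was prereduced with 400 uM NADPH (final) for 5 min at ~22 deg C, then incubated with compound 15 min before 400 uM selenite. A first-read NADPH fluorescence drop versus no-compound background flagged substrates.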
# IL2 activator = qHTS of IL-2 Activators. AID 652025, 2013. hit rate 0.065% among 360,000. IL-2 activation reporter assay, cell-based qHTS; stimulated with anti-CD3/CD4/CD28 beads; in transgenic mouse T cells. activation, % (series mostly up to about 46 µM); in the data active = activation above about 50%; inconclusive = mostly about 30% to 49%
#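 Readout is EGFP and DsRed signal by fluorescent plate cytometry after 18 h at 37 degrees C. Transgenic mouse T cells (750/well) received compound for 60 min before bead stimulation (anti-CD3, anti-CD4, anti-CD28); memory T cells served as non-tolerant control.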
# rTrxR1 inhibitor = qHTS Assay for Inhibitors of Mammalian Selenoprotein Thioredoxin Reductase 1 (TrxR1): qHTS | recombinant rTrxR1, NADPH fluorescence consumption, selenite substrate | hit rate 1% among 390,000 | Thioredoxin reductase 1, cytoplasmic (Rattus norvegicus), O89049 | Potency, µM (titrated, usually from 114 µM), usual class: inhibitors; also: nearly all actives have a fitted effect of over 65% in size
#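 Rat TrxR1 (90 nM in the dispensed reagent) was pre-reduced with 400 uM NADPH for 5 min at room temperature, then incubated with compound for 15 min. After 400 uM selenite was added, NADPH fluorescence (Ex 340/Em 450 nm) was followed for 8 min.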
# BRCA1 expr act = qHTS Assay to Identify Small Molecule Activators of BRCA1 Expression | Potency, µM (series often up to 46.1 µM), actives largely listed as activators | hit rate 1.1% among 380,000 | MCF7-BRCA1-FFLuc reporter, luminescence, 48 h; response scale: scaled: vehicle 0%, 10 µM genistein 100% | AID 624202, 2012; also: nearly all actives have a fitted effect of over 80% in size
#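 Quantitative HTS in MCF7 cells stably reporting BRCA1 expression via firefly luciferase. Compound treatment lasts 48 h at 37 °C in phenol-red free MEM. Activation is expressed relative to genistein at 10 microM and DMSO.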
# Hits are given with their value; . = inactive; ? = inconclusive; / = no result shown; [ ] = remark or other dose. Unless noted, calls follow the shape of the dose curve; as a rule, active = well fitted curve in the direction sought with a large enough effect; inconclusive = small, poorly fitted or top-dose-only effect, or another doubt; inactive = no such curve, though single readings can be large; an effect the other way counts as inactive or inconclusive.
SMILES,Giardia killer,IDH1 R132H inh,TrxR1 substrate,IL2 activator,rTrxR1 inhibitor,BRCA1 expr act
O=C(NCC1CCCO1)c1cc(-c2ccccc2F)no1 (stereo not given),.,.,.,.,.,13µM
CN(C)c1ccc(C(=O)N=c2sccn2C)cc1[N+](=O)[O-],.,.,.,.,.,11.2µM
CN(C)c1ccc(/C=C/c2c(Cl)cnc3ccccc23)cc1,/,/,.,/,.,/
COc1ccc(-n2cc(-c3ccc4c(c3)OCO4)n(CC(=O)Nc3cccc(C)c3)c2=O)cc1,/,.,.,/,.,/
O=C(NCC1CCCO1)Nc1ccc(Cl)cc1 (stereo not given),.,.,.,.,.,10µM
COc1ccc(NC(=O)CSc2nc(SC)ns2)cc1,.,.,.,.,.,4.5µM
N#Cc1nc(N2CCCCC2)nc(N(c2ccccc2)c2ccccc2)n1,.,/,.,/,.,.
Cc1ccc(C(=O)Nc2ccc(C(=O)/C=C/c3cccs3)cc2)cc1,.,.,.,.,.,.
CCOC(=O)C1=C(Cc2ccc(OC)cc2)C(=O)c2ccccc2C1=O,.,.,.,.,?,.
c1ccc(CSc2n[nH]c(-c3ccco3)n2)cc1,.,.,.,.,.,11.2µM
O=C(N/N=C/C(Br)=C/c1ccccc1)C(O)c1ccccc1 (stereo not given),.,.,.,.,.,.
COc1ccc2c(c1)c1c(c(=O)n(-c3cccc(C)c3)c(=O)n1CC(=O)N1CCCC1)n2C,/,.,.,/,.,.
COCCn1c(=NC(=O)CCS(=O)(=O)c2ccccc2)sc2cc(C)ccc21,.,.,.,.,39.8µM,.
CCOCCCNc1ccc(-c2ccccc2)nn1,.,.,.,.,.,2.82µM
COc1ccc(C(=O)Cn2cnc3ccccc3c2=O)cc1,.,.,.,.,.,?
O=C(Nc1ncc([N+](=O)[O-])s1)c1cccs1,-87.0,.,.,.,.,?
CCN(CC)c1ccc(/C=N/N2CCOCC2)cc1,.,.,.,.,.,3.2µM
Cc1ccc(/C=[N+](\[O-])c2ccc(N(C)C)cc2)c2nsnc12,.,.,.,.,22µM,.
CCN(CC)C(=O)CSc1nc(-c2ccccc2F)nc2c1Cc1c(CO)cnc(C)c1O2,/,.,.,/,.,/
CC(C)OC(=O)CCC(=O)Nc1nc2ccccc2s1,.,.,.,.,.,.
O=C(c1ccc([N+](=O)[O-])o1)N1CCc2ccccc21,-88,.,.,.,.,.
Cc1nn(C)c2c1c(-c1ccccc1)cc(=O)n2Cc1ccc(F)cc1,/,.,.,/,.,/
Clc1cccc(CSc2ncnc3c2ncn3C2CCCCO2)c1 (stereo not given),.,.,?,.,?,5.62µM
CC(C)(C)C(=O)Cn1ncc(N2CCCC2)c(Br)c1=O,.,.,.,.,.,10µM
O=C(c1ccc2c3n(nc2c1)-c1ccc(Cl)cc1CO3)N1CCCCC1,.,.,.,.,.,?
SMILES,Giardia killer,IDH1 R132H inh,TrxR1 substrate,IL2 activator,rTrxR1 inhibitor,BRCA1 expr act
C=CCN=Cc1c(C)[nH]n(-c2ccccc2)c1=O,.,.,.,.,.,12.6µM
Cc1c2cnn(-c3ccccc3)c(=O)c2c(C)n1CC(=O)NCc1ccc(Cl)cc1,/,.,.,/,.,.
O=C(CSc1nccn1-c1ccc(Cl)cc1)Nc1nc2ccccc2s1,/,.,.,/,.,/
O=C(CCl)Nc1cc(SCC(O)CO)cc([N+](=O)[O-])c1 (stereo not given),.,.,.,.,5.62µM,.
O=C1NN(c2cccc(Br)c2)C(=O)/C1=C\c1ccccc1,.,.,?,.,11.2µM,.
CC1(C)CC(=O)C2=C(C1)NC1=C(C(=O)c3ccccc31)C2c1ccccc1 (stereo not given),.,.,.,.,40µM,.
Cc1ccc2cc(NC(=O)Cc3ccccc3)ccc2n1,?,.,.,.,.,4.5µM
CCCCCCC(=O)N(O)C1CC(=O)N(c2ccc(Br)cc2)C1=O (stereo not given),.,.,.,.,22.4µM,.
O=C(Cn1cc(S(=O)(=O)Cc2ccccc2F)c2ccccc21)NCc1ccccc1Cl,/,.,.,/,.,/
COC(=O)c1ccc(C2Nc3c(C)cc(C)cc3C3C=CCC32)cc1 (stereo not given),/,.,.,/,3.98µM,/
CCN(CC)C(=O)c1sc2c(c1C)c(=O)n(-c1ccc(OC)cc1OC)c(=O)n2CC(=O)c1ccccc1,.,.,.[11.4 µM],.,.[11.4 µM],.
O=C(NC(=S)Nc1ccc2c(c1)OCO2)c1ccc(Cl)cc1,.,.,.,.,.,6.31µM
COc1ccc(C2C=C(c3ccccc3)Nc3nnnn32)cc1 (stereo not given),.,.,.,.,.,.
CCN(CC)c1ccc2cc(C=O)c(=O)oc2c1,.,.,.,.,?,.
C#CCNC(=O)C1=C[C@H](C(C)(C)C)C[C@H](OCc2ccc(CO)cc2)O1,.,.,.,.,.,.
CCOC(=O)CSc1nc2ccc(NC(=O)COc3ccccc3)cc2s1,/,.,.,/,.,.
COCCNC(=O)c1cc2cc3ccc(OC)cc3nc2o1,.,.,.,.,70.8µM,?
O=C(O)c1ccccc1C(=O)c1ccc(Cl)cc1,.,.,.,.,.,.
CCc1ccc(-c2nn(CC(=O)NCc3ccccc3)c3c2cnc2ccc(C)cc23)cc1,/,.,.,/,.,/
Cc1ccc2c(c1)COc1c3ccc(C(=O)N4CCOCC4)cc3nn1-2,.,.,.,.,.,4.47µM
N#CC1=C(N)CCC1,/,/,.,/,.,.
COc1ccc(/C=C/c2nnc(NC(=O)COc3cccc(C)c3)s2)cc1,.,.,.,.,?,4.47µM
O=C(CCN1CCc2ccccc2CC1)c1ccc2c(c1)OCCO2,.,.,.,.,0.32µM,.
